# PubChem BioAssay (EPA / NIEHS)
# Records with an inconclusive call do not appear. The source made the active and inactive calls. The calls were made as follows: active = hit-call score of the fitted dose curve at least 0.9, where 1 is the maximum; inconclusive = response in the unintended direction; inactive = score below 0.9.
# Target: Retinoic acid receptor alpha (Homo sapiens) (UniProt P10276)
# Assay: NVS_NR_hRAR_Antagonist: NovaScreen (NVS) Nuclear Receptor Binding Assay for human Retinoic Acid Alpha Receptor Antagonism (RAR) (AID 2283358)
# Procedure, shortened: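 Cell-free TR-FRET binding assay on extracted receptor protein, run in antagonist mode; signal read 2 hours after chemical dosing. Loss of signal was fitted relative to DMSO baseline. Screened at 25 uM in duplicate, actives followed up in concentration series.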
# Sequence of Retinoic acid receptor alpha (Homo sapiens) (P10276 whole entry, looked up): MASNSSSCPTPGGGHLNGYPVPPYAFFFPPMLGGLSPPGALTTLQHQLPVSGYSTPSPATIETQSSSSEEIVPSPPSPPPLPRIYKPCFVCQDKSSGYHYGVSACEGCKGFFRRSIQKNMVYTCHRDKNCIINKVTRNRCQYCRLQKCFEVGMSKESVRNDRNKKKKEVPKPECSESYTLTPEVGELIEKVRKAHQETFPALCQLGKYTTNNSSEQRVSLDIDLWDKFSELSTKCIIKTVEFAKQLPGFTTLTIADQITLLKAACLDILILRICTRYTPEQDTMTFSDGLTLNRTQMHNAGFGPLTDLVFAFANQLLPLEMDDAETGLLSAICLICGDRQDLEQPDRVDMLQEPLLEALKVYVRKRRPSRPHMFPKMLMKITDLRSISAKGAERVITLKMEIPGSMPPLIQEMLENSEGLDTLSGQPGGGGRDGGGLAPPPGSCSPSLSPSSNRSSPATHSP
row,Structure (SMILES),outcome
1,O=C(O)C(F)(F)C(F)(F)C(F)(F)C(F)(F)C(F)(F)C(F)(F)C(F)(F)C(F)(F)F,inactive
2,CCCN(CCC)N=O,inactive
3,Oc1ccc(Cl)cc1Cl,inactive

# Target: human Peroxisome Proliferator-activated Receptor alpha (PPARa), PPARA (gene 5465) (UniProt Q07869)
# Sequence (Q07869 whole entry, looked up): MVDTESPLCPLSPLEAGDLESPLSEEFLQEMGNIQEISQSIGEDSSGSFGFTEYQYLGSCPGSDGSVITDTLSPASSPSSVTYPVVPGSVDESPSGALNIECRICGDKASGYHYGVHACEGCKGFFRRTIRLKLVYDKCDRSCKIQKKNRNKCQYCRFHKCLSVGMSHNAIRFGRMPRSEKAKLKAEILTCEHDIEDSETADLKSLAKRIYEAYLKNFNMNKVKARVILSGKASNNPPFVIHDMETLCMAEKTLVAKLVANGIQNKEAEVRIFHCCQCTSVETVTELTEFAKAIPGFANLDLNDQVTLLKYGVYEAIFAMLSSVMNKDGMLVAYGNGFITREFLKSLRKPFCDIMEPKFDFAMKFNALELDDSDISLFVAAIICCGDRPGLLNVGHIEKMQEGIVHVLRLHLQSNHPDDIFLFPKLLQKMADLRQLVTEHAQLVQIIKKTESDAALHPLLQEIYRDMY
# Assay: NVS_NR_hPPARa: NovaScreen (NVS) Nuclear Receptor Binding Assay for human Peroxisome Proliferator-activated Receptor alpha (PPARa) (AID 2283359);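 also: activity means loss of TR-FRET signal versus DMSO baseline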
# Procedure, shortened: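 Cell-free binding assay with extracted human protein, read by TR-FRET 1 h after chemical dosing. Loss of signal relative to DMSO baseline indicates binding. Primary screen used duplicate single concentration (25 uM); actives followed up in concentration series.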
row,Structure (SMILES),outcome
1,Cc1ccc(O)c(C)c1,inactive
2,OCC(O)CO,inactive
3,NS(=O)(=O)C(F)(F)C(F)(F)C(F)(F)C(F)(F)C(F)(F)C(F)(F)C(F)(F)C(F)(F)F,inactive
4,O=C(O)C(F)(F)C(F)(F)C(F)(F)C(F)(F)C(F)(F)C(F)(F)C(F)(F)C(F)(F)F,inactive
5,CCCN(CCC)N=O,inactive
6,O=C(O)C(F)(F)C(F)(F)C(F)(F)C(F)(F)C(F)(F)F,inactive
7,CC(C)(O)C(=O)Nc1ccc([N+](=O)[O-])c(C(F)(F)F)c1,inactive

# Target: PGR (gene 5241) (UniProt P06401)
# Sequence (P06401 whole entry, looked up): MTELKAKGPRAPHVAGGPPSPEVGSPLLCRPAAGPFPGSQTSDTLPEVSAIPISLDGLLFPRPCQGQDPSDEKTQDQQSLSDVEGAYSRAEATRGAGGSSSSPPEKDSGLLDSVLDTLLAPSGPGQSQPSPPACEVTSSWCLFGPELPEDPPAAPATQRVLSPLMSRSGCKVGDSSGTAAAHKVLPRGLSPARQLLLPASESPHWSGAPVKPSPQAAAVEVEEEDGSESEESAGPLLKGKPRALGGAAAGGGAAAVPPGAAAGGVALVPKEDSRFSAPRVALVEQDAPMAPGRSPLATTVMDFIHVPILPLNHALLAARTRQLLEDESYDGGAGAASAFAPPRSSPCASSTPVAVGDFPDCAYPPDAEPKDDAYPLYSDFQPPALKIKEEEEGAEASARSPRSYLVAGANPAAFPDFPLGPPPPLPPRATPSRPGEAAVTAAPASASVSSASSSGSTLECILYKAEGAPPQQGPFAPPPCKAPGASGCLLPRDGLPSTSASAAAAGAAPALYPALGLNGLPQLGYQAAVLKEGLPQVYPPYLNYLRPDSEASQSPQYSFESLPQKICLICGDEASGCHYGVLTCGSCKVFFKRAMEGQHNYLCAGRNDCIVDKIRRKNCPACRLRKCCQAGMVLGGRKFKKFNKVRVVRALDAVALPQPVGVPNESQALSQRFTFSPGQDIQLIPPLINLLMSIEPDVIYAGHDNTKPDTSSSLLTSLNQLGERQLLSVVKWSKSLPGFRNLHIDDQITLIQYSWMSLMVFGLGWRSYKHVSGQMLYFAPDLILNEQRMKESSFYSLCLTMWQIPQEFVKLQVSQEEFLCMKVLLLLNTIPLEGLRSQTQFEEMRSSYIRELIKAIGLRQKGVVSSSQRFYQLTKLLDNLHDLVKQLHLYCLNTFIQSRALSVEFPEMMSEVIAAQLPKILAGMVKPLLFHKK
# Assay: NVS_NR_hPR: NovaScreen (NVS) Nuclear Receptor Binding Assay for human Progestron Receptor (PR) (AID 2283360);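 also: active means loss of bound radioligand signal versus DMSO baseline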
# Procedure, shortened: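 Competitive displacement of a labelled radioligand from T47D-derived receptor protein is measured in a cell-free format. Initial testing uses 25 uM in duplicate, with positive and negative controls on every plate.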
Structure (SMILES),outcome,AC50
Cc1ccc(O)c(C)c1,inactive,
C[C@]12CCC(=O)C=C1CC[C@@H]1[C@@H]2CC[C@]2(C)C(=O)CC[C@@H]12,,8.27 µM (active)
O=C(N[C@H]1CN2CCC1CC2)c1cc2ccoc2cn1,inactive,
CC(C)(O)C(=O)Nc1ccc([N+](=O)[O-])c(C(F)(F)F)c1,inactive,
Oc1ccc(Cl)cc1Cl,inactive,
CC(C)(c1ccccc1)c1ccc(O)cc1,,13.9 µM (active)
CCC(=O)O[C@H]1CC[C@H]2[C@@H]3CCC4=CC(=O)CC[C@]4(C)[C@H]3CC[C@]12C,,1.04 µM (active)
